From PubChem BioAssay
Active and inactive are the calls of the source. Unless noted, the rule behind the calls is not given here.

Legend:
[1] = tested on: XIP peptide (Xip251-270) binding; test: small-molecule binders of XIP peptide, primary screen, biochemical, small-molecule microarray, fluorescence 635/667 nm, 0.1 µg/mL protein (AID 1182); conditions: fluorescent protein binding, 635 nm, higher = more signal, called active from +8 up or from −8 down
XIP peptide (Xip251-270) = test: small-molecule binders of XIP peptide, primary screen, biochemical, small-molecule microarray, fluorescence 635/667 nm, 0.5 µg/mL protein (AID 1183); conditions: small-molecule microarray binding, fluorescence 635 nm; higher = more signal
[2] = Plasmodium falciparum growth inhibition, primary screen, strain 3D7, DAPI fluorescence, 100 nL (AID 1184);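 note: parasites grown inside human red blood cells in medium with human serum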; conditions: P. falciparum 3D7 growth, 3 d, higher = more signal
[3] = molecular target: Homeobox protein Hox-A13 (Mus musculus) (UniProt Q62424); test: inhibitors of HoxA13-DNA binding, primary screen, biochemical, fluorescence polarization, labeled oligonucleotide (AID 1185); conditions: 15 min, higher = more signal, called active from +8 up or from −8 down
Chain of Homeobox protein Hox-A13 (Mus musculus) (Q62424 whole entry, looked up): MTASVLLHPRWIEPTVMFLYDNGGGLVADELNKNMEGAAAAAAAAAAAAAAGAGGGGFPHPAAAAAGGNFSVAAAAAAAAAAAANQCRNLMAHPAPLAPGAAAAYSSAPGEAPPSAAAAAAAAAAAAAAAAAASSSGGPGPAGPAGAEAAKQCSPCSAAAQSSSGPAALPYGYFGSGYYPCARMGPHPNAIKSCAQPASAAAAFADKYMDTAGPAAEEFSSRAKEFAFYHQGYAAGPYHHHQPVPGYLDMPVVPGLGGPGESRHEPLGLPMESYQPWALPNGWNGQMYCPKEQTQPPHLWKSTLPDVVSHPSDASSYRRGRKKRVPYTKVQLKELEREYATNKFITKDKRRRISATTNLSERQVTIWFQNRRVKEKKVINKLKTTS

[4] = inhibitors of hydroxyurea-induced Chk1 phosphorylation, primary screen, imaging, HeLa, phospho-Chk1 antibody, percent positive cells (AID 1186); conditions: hydroxyurea-induced phospho-Chk1 immunofluorescence imaging, higher = more signal
[5] = inhibitors of hydroxyurea-induced Chk1 phosphorylation, primary screen, imaging, HeLa, phospho-Chk1 nuclear intensity (AID 1187); conditions: hydroxyurea-induced phospho-Chk1 immunofluorescence imaging, higher = more signal

Compound | composite z-score [1] | composite z-score (XIP peptide (Xip251-270)) | z-score [2] | z-score [3] | z-score [4] | z-score [5]
NC(=O)[C@]1(Cc2ccccc2)N=C(c2ccc(OCCCO)cc2)O[C@@H]1c1ccccc1 | -0.0696 (inactive) | 0.0178 | -2.04 | -5.25 (inactive) | -0.0614 (inactive) | -0.209 (inactive)
CS(=O)(=O)CCOC(=O)C1=CC(c2ccc(CO)cc2)=CC(c2cccs2)N(Cc2cccc(OC(F)(F)F)c2)C=C1C(=O)OCCS(C)(=O)=O (stereo not drawn) | 0.276 (inactive) | 0.514 | -2.5 | -4.18 (inactive) | 0.552 (inactive) | 0.377 (inactive)
O=C1C2C=CC(C(O)c3cccc4ccccc34)N(n3cnnc3)C2C(=O)N1Cc1ccccc1 (stereo not drawn) | -0.0195 (inactive) | -0.633 | -0.206 | -1.86 (inactive) | 0.993 (inactive) | -0.055 (inactive)
C=C(COC)/C(=C/C[C@H](OC(C)=O)c1ccccc1OCCO)c1cnc2ccccc2c1 | 0.384 (inactive) | 0.0219 | -2.82 | -5.24 (inactive) | 0.134 (inactive) | 0.19 (inactive)
Cc1ccc([C@H]2C(C(=O)O)=C[C@@H](C(C)C)N2S(=O)(=O)c2ccc(C)cc2)cc1 | 0.165 (inactive) | 0.386 | 1.65 | -4.3 (inactive) | -0.482 (inactive) | -1.01 (inactive)
COCCOC(=O)N1C(=O)[C@@]2(c3cc(C#CC4=CCCCC4)ccc31)[C@H](c1ccc(OCCO)cc1)N1[C@H](c3ccccc3)[C@H](c3ccccc3)OC(=O)[C@H]1[C@@H]2C(=O)Nc1nc2ccccc2s1 | -0.166 (inactive) | 0.622 | -1.29 | 3.94 (inactive) | -0.446 (inactive) | -1.1 (inactive)
O=C1O[C@@H](c2ccccc2)[C@@H](c2ccccc2)N2[C@@H](c3ccccc3OCCO)[C@]3(C(=O)Nc4ccc(C#CC5(O)CCCCCC5)cc43)[C@@H](C(=O)NC[C@H](O)c3ccccc3)[C@H]12 | 0.487 (inactive) | 0.76 | -1.96 | -2.71 (inactive) | -0.213 (inactive) | 0.0361 (inactive)
C=CCNC(=O)[C@H]1[C@@H]2C(=O)O[C@@H](c3ccccc3)[C@@H](c3ccccc3)N2[C@@H](c2ccc(O)cc2)[C@]12C(=O)Nc1ccc(C#Cc3ccc(OC)cc3)cc12 | 0.292 (inactive) | 0.779 | -0.785 | -1.91 (inactive) | 0.0407 (inactive) | 0.277 (inactive)
